Values without a mark were called inactive. No rule for the calls is given here.

For the experiment, the target named is Pantothenate synthetase (Mycobacterium tuberculosis (strain ATCC 25618 / H37Rv)) (UniProt P9WIL5). Description: Recombinant Mtb pantothenate synthetase (PanC) inhibitors, coupled enzyme, confirmatory (AID 375).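 Also: 0% = full reaction with vehicle and 100% = no enzyme background.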 The conditions noted are these: coupled enzyme assay; at 10 µM, hits give high values.
Pantothenate synthetase (Mycobacterium tuberculosis (strain ATCC 25618 / H37Rv)), sequence (P9WIL5 whole entry, looked up): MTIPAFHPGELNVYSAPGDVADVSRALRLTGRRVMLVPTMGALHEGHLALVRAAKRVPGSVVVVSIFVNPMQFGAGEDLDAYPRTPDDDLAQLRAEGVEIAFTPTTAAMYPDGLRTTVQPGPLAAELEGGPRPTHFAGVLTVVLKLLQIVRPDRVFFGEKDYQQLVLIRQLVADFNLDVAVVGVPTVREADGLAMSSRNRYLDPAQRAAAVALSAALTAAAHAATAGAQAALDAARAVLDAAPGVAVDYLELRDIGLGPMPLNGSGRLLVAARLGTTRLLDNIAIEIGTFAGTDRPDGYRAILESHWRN
For the compound `O=C(CN(c1ccccc1)S(=O)(=O)c1ccccc1)N1CCN(Cc2ccc3c(c2)OCO3)CC1`, the inhibition was 0%.

`COc1ccc(-n2c(Cc3cccn3C)nnc2SCC(=O)NCC2CCCO2)cc1` (stereo not given): the inhibition was 11%. Consider `CCOc1ccccc1C(=O)NC(C)c1ccc2c(c1)OCO2` (stereo not given), for which the inhibition is 0%. As for `COC(=O)c1cn(-c2ccccc2)nc1C(=O)OC`, the figure is 2%; as for `Cc1c(C(=O)NCc2cccnc2)oc2ccc(S(=O)(=O)N3CCCCC3)cc12`, 0%; as for `CCn1c(=O)c2cc(S(=O)(=O)NCc3ccccc3)ccc2n(CC)c1=O`, 0%. Next, `CCC(C)NC(=O)C1CCCN(S(=O)(=O)c2ccc(-n3cnnn3)cc2)C1` (stereo not given): 0%; `Cn1c(C(=O)NCc2cccnc2)cc2sccc21`: 0%; `O=C(Oc1ccc2ccc(OC(=O)N3CCOCC3)cc2c1)N1CCOCC1`: 0%. `CCOc1ccccc1NC(=O)N1C2CCCC1CC(NC(=O)C1CC1)C2` (stereo not given): the inhibition is 6%. Take `CC(=O)OC1c2ccccc2C(=O)N1c1ccccc1C` (stereo not given): the inhibition is 1%. `COC(=O)[C@H](C)NC(=O)Nc1cccc(C(F)(F)F)c1`: the inhibition is 0%. Next, `COc1cccc(C=Nc2ccc3c(c2)OCCO3)c1O`: 3%. Turning to `O=C(COC(=O)c1ccccc1O)Nc1ccc(OC(F)F)cc1`, the inhibition is 0%. With `Nc1nnc(Cc2ccc(Cl)cc2)s1`, the inhibition is 4%. With `CC(=O)c1ccc(OCC(O)CN2CCN(CCO)CC2)cc1` (stereo not given), the inhibition was 4%. As for `COc1cccc(OCCOCCN(C)CCO)c1`, the figure is 2%; as for `Cc1nn(-c2ccccc2)c(C)c1C(=O)OCC(=O)c1c(N)n(CC(C)C)c(=O)n(C)c1=O`, 9%. Regarding `Cc1cccc(NC(=O)c2ccc3ccccc3n2)n1`, the inhibition is 0%. For `Cc1ccc(-n2cnnn2)c2cccnc12`, the inhibition is 5%.

Consider `Cc1ccc(Nc2nc(CSc3nnnn3C)cs2)cc1`, for which the inhibition is 0%. For `COc1ccc(CN2C(=O)[C@@H]3C(c4ccc(F)cc4)=NO[C@@H]3C2=O)cc1`, the inhibition is 2%.

Take `Cc1cc(NC(=O)c2cc3ccccc3o2)cc(C)c1OCC(=O)N1CCOCC1`: the inhibition was 0%. Next, `CC(C)CCSc1nc2c(c(=O)[nH]c(=O)n2C)n1CCCc1ccccc1`: 0%. For the compound `CCCC(=O)Nc1ccc(NC(=O)C2CC2)cn1`, the inhibition was 2%. Turning to `O=C(CN1CCN(Cc2ccc3c(c2)OCO3)CC1)Nc1ccc2c(c1)OCCO2`, the inhibition is 0%. With `CC/C(O)=C(/C#N)c1nnc2n1CCCCC2`, the inhibition is 5%. In the case of `Cc1ccc(-c2nc3cc(NC(=O)C(C)C)ccc3o2)cc1`, the inhibition is 0%. In the case of `O=C(NCc1cccnc1)c1ccc(Cl)c(Cl)c1`, the inhibition was 0%. Next, `O=C(COc1ccccc1Cl)OCC(=O)N1CCN(S(=O)(=O)c2ccccc2)CC1`: 8%; `CCOC(=O)C(NC(=O)c1ccccc1)(Nc1cc(C)on1)C(F)(F)F` (stereo not given): 0%; `c1ccc(Cc2ccc(OCCn3cncn3)cc2)cc1`: 0%. Next, `CC(=O)c1c(C)[nH]c(C(=O)Nc2c(C)n(C)n(-c3ccccc3)c2=O)c1C`: 7%; `C=CCSc1nnc(-c2cccnc2)o1`: 0%; `CCOc1ccc(C(=O)CN2CCN(S(=O)(=O)c3ccc(OC)cc3)CC2)cc1`: 1%.

As to `O=S(=O)(c1ccc(F)cc1)N1CCC(N2CCCC2)CC1`, the inhibition is 0%. As to `Cn1c(=O)[nH]c(=O)c2c1nc(Br)n2Cc1ccccc1F`, the inhibition is 0%. Next, `Cc1ccc2cc(C(c3nnnn3C3CCCC3)N3CCN(c4ccc(F)cc4)CC3)c(=O)[nH]c2c1` (stereo not given): 6%.

Turning to `O=C(CCCn1c(=O)[nH]c2ccsc2c1=O)N1CCN(c2ccccn2)CC1`, the inhibition is 3%. Take `CCC(c1nnnn1Cc1ccco1)N(CCc1ccccc1)Cc1cc2cccc(C)c2[nH]c1=O` (stereo not given): the inhibition is 1%.

A word on the inhibition: it is how much of the control response was suppressed.

Source of the values: PubChem BioAssay.
